# Test results published in the supplement of paper PMC6555819.
# Test system: RARa homodimer (NR concentration 270 nM)
# Assay: PBM binding z-score (relative to random genomic background probes); higher = stronger binding; sequences stand for … in GC…GCGATTGACAGCGTAGAATGAAGG
# How it was run: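 Custom Agilent 4×180K protein-binding microarrays carried double-stranded probes. Their 34-nt variable regions held direct-repeat seeds, single-nucleotide variants, half-site ablations and random human genomic background sequences. Arrays were incubated 1 h with ligand-free nuclear receptor dimers in PBS pH 7.4, 2% milk, 0.02% Triton X-100, 1 mM DTT, 0.2 mg/mL BSA and 0.4 mg/ml salmon testes DNA. Antibodies against each partner (one per run) detected binding, and scanned fluorescence was regression-normalized. Binding z-scores use random background probes as reference.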
row,Sequence,PBM binding z-score
1,TCATATAGGTAACCAGGTGAAAGTCCGTAAGTTA,0.583
2,TGAATGAGGCTATAAGATCAGGGAACGTTGCAAA,-0.382
3,CCGACTGGGCCAAGGTTACCATAACGCACAGCCA,-0.101
4,AGAATGAGGTTATTAAGGTCAGGGAATTGCGGTC,1.85
5,CCTTACGAGTCACGAGGTTATAGCACGACGAGCG,1.56
6,GCTATTAGTTGAAAGGGCCACCGAATGATTCTCG,0.309
7,GCTATTAGTTGAAAGGGCAACCGCATGATTCTCG,0.567
8,CCTGCTTGGTCATGGTCAGCTAATCTACAGTATG,-0.318
9,CAAACTAGGTCACAGAGTTCAAAGTCCGTGCGTA,1.27
10,CGTCAAAGTTCACGGTAACGTAACAGAAAGCAGC,1.67
11,ATCTCTAGGTAAAGATAATTCAGTGAATGCAAAT,1.38
12,GGAACAAGGGCATTCGAGTTGATAGCATGGCGAT,0.198
13,CCTACTGGGGCATAAGGTTACCATAAGCCAGCCC,0.103
14,GATACAGGGTCAAGGCCAGAGCACGCGTATTGAT,0.569
15,CCTAGTTGGTCAAGGTCACTCACGCTATAGGTAC,2.53
16,TAGCCTGGGTCATTGGGCCAGTATAGTACGCATC,-0.67
17,ATCTCTAGTTAAAAGTTCAGTGAATCCCGAGGAT,1.8
18,TCTGCTAGGTCAGTGGGTCAGCTAACGAGCTGCC,-0.00938
19,CCTTACGGGTCACGAGGTTTTAGCACGACGAGCG,0.695
20,GCTTACGGGTCAAAGGCTATAGCATGAATAGAAT,-0.0609
21,AGAATGAGGTTATTAAGTTCAGGGAATTGCGGTC,0.854
22,ACAGACAGGTGATGAAGGTAACTCCGGCTATCAT,0.0561
